According to PubChem BioAssay (Tox21):
Results filed as inconclusive are left out. Entries that show only a call come without a potency. The source made the active and inactive calls. Unless noted, calls follow the shape of the dose curve; as a rule, active = well fitted curve in the direction sought with a large enough effect in the repeat runs; inconclusive = weak or mixed curves; inactive = no such curve, though single readings can be large; an effect the other way counts as inactive or inconclusive.

Assays:
[1] = qHTS assay to identify small molecule antagonists of the glucocorticoid receptor (GR) signaling pathway - cell viability counter screen (AID 720693); also: nearly all actives have a fitted effect of over 55% in size
[2] = qHTS assay for identifying genotoxic compounds that show differential cytotoxicity against isogenic chicken DT40 cell lines with known DNA damage response pathways - wild type cell line (AID 743012); also: nearly all actives have a fitted effect of over 60% in size; also: potency is read from the fitted curve at half-maximal effect
How it was run: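 Endpoint: CellTiter-Glo luminescence, 30 min RT. Cells: wild type DT40, 300/well. Exposure: compounds in DMSO, 40 h, 37 C/5% CO2, after ~0.5 h pre-incubation.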

[3] = qHTS assay for identifying genotoxic compounds that show differential cytotoxicity against isogenic chicken DT40 cell lines with known DNA damage response pathways - Rev3 mutant cell line (AID 743014); also: nearly all actives have a fitted effect of over 55% in size; also: potency is read from the fitted curve at half-maximal effect
[4] = qHTS assay for identifying genotoxic compounds that show differential cytotoxicity against isogenic chicken DT40 cell lines with known DNA damage response pathways - Rad54/Ku70 mutant cell line (AID 743015); also: nearly all actives have a fitted effect of over 60% in size; also: potency is read from the fitted curve at half-maximal effect
[5] = qHTS assay to identify small molecule antagonists of the androgen receptor (AR) signaling pathway - cell viability counter screen (AID 743033; also: nearly all actives have a fitted effect of over 45% in size)
[6] = target: Estrogen receptor (Homo sapiens) (UniProt P03372); assay: qHTS assay to identify small molecule antagonists of the estrogen receptor alpha (ER-alpha) signaling pathway (AID 743069; active = well fitted curve in the direction sought with a large enough effect in the signal ratio in the repeat runs, not every such curve was filed as active; the % refers to the signal ratio)
Sequence of Estrogen receptor (Homo sapiens) (P03372 whole entry, looked up): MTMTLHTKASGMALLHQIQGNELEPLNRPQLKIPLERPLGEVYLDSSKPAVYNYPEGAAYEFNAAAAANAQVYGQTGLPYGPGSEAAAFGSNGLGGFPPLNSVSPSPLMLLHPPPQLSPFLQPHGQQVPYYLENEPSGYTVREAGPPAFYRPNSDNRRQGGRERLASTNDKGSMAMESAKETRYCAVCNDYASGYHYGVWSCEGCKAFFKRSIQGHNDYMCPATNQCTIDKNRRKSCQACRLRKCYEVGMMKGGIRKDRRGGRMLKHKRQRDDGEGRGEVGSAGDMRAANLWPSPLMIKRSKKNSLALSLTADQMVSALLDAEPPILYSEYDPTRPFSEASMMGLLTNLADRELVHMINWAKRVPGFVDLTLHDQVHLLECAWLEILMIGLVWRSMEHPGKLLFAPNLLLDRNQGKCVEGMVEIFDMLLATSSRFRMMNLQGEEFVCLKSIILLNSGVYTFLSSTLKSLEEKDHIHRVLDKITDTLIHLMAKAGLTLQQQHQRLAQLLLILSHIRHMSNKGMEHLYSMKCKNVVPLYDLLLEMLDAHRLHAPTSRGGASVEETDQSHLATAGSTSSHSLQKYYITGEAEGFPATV
How it was run: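 Fluorescence intensity from a beta-lactamase FRET substrate served as the read-out. Cells: HEK293 with stably integrated ER-alpha-UAS-bla reporter. Agonist 17beta-estradiol was co-added with compounds; incubation 18 hr at 37C, substrate 2 hr at room temperature.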

[7] = qHTS assay to identify small molecule antagonists of the estrogen receptor alpha (ER-alpha) signaling pathway - cell viability counter screen (AID 743074; calls by dose curve; also: nearly all actives have a fitted effect of over 45% in size)
[8] = target: Estrogen receptor (Homo sapiens) (UniProt P03372); assay: qHTS assay to identify small molecule agonists of the estrogen receptor alpha (ER-alpha) signaling pathway (AID 743075; calls by dose curve)
[9] = target: Estrogen receptor (Homo sapiens) (UniProt P03372); assay: qHTS assay to identify small molecule agonists of the estrogen receptor alpha (ER-alpha) signaling pathway using the BG1 cell line (AID 743079); also: nearly all actives have a fitted effect of over 20% in size; also: potency is read from the fitted curve at half-maximal effect
[10] = qHTS assay to identify small molecule antagonists of the estrogen receptor alpha (ER-alpha) signaling pathway using the BG1 cell line (AID 743080; calls by dose curve; also: series mostly up to about 70 µM; nearly all actives have a fitted effect of over 25% in size)
How it was run: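 Antagonist mode: compounds in DMSO were pinned onto BG1-Luc-4E2 cells alongside 17beta-estradiol agonist, incubated 21.5 h, and ERE-driven luciferase measured with ONE-Glo. Cytotoxicity was multiplexed using CellTiter-Fluor fluorescence.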

[11] = qHTS assay to identify small molecule antagonists of the estrogen receptor alpha (ER-alpha) signaling pathway using the BG1 cell line - cell viability counter screen (AID 743081);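 also: compound given together with 17beta-estradiol as the ER stimulus; series mostly up to about 70 µM; nearly all actives have a fitted effect of over 45% in size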
Aromatase (Homo sapiens) = Aromatase (Homo sapiens) (UniProt P11511); assay: qHTS assay to identify aromatase inhibitors (AID 743083); also: nearly all actives have a fitted effect of over 55% in size; also: potency is read from the fitted curve at half-maximal effect
Sequence of Aromatase (Homo sapiens) (P11511 whole entry, looked up): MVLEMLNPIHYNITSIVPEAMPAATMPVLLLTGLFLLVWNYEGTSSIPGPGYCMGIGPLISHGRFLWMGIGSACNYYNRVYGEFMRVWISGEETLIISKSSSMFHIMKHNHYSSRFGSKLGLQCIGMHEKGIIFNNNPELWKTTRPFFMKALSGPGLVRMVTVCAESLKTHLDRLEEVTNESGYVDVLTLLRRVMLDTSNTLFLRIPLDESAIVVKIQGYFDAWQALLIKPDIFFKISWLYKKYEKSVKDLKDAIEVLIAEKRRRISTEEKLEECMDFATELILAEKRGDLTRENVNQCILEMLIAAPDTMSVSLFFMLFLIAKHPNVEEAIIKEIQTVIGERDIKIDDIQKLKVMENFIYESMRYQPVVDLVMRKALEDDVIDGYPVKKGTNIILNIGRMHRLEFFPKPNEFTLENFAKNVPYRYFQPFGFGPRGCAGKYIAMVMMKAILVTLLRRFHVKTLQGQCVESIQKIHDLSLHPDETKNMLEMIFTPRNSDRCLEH

[12] = qHTS assay to identify small molecule antagonists of the thyroid receptor (TR) signaling pathway - cell viability counter screen (AID 743064); also: nearly all actives have a fitted effect of over 50% in size; also: potency is read from the fitted curve at half-maximal effect
How it was run: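 Plate GH3.TRE-Luc cells; incubate 4 h at 37 °C; add compound, then T3 to 1 nM final; incubate 23.5 h; add CellTiter-Fluor; incubate 30 min at 37 °C, 5% CO2; read fluorescence.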

[13] = qHTS assay to identify small molecule antagonists of the thyroid receptor (TR) signaling pathway (AID 743065); also: nearly all actives have a fitted effect of over 55% in size; also: potency is read from the fitted curve at half-maximal effect
How it was run: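 Antagonism measured as loss of luciferase signal in GH3 cells stably carrying a TRE-luciferase reporter, co-treated with compound and T3 (1 nM final) for 23.5 h at 37 C. Viability was read in the same well by CellTiter-Fluor.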

[14] = system: thyroid hormone receptor (rat, GH3 cells); assay: qHTS assay to identify small molecule agonists of the thyroid receptor (TR) signaling pathway (AID 743066; calls by dose curve)
[15] = target: Androgen receptor (Homo sapiens) (UniProt P10275); assay: qHTS assay to identify small molecule antagonists of the androgen receptor (AR) signaling pathway (AID 743035; active = well fitted inhibition curve with a large enough effect in the signal ratio in the repeat runs, not every such curve was filed as active; the % refers to the signal ratio; also: potency is read from the fitted curve at half-maximal effect)
Sequence of Androgen receptor (Homo sapiens) (P10275 whole entry, looked up): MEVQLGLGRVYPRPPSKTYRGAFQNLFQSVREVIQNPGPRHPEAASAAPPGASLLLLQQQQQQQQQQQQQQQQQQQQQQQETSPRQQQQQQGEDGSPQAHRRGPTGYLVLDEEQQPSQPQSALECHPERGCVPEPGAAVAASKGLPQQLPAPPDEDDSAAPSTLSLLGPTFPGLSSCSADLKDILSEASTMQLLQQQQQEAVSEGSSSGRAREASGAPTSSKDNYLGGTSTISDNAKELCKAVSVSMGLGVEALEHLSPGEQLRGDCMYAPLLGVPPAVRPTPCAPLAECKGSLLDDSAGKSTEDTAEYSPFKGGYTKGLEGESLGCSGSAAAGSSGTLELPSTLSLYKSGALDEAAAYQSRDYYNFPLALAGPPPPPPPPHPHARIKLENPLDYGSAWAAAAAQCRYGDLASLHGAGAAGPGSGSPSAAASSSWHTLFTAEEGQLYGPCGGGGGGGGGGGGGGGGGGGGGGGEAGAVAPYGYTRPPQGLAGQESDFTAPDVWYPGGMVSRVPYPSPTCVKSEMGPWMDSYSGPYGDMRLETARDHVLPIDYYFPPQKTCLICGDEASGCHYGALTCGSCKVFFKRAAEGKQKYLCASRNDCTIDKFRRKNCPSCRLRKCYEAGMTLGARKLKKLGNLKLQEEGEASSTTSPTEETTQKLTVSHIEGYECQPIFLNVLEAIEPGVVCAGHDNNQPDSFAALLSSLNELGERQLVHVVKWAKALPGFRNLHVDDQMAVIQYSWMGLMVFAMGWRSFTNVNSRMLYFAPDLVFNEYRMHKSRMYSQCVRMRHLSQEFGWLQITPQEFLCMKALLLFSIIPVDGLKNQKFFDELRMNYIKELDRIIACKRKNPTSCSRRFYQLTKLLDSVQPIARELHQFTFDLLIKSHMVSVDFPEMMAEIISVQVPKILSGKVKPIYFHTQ
How it was run: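 R1881 agonist challenge of a HEK293 UAS-beta-lactamase AR reporter line in the presence of compound (16 h, 37C); signal taken as FRET fluorescence after 2 h with LiveBLAzer B/G substrate at room temperature.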

[16] = target: Androgen receptor (Homo sapiens) (UniProt P10275); assay: qHTS assay to identify small molecule agonists of the androgen receptor (AR) signaling pathway using the MDA cell line (AID 743040; also: nearly all actives have a fitted effect of over 20% in size)
How it was run: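 Stable MMTV-luciferase reporter in MDA-kb2 cells; note the promoter carries GR as well as AR response elements. 16 h compound treatment, 37C, 0% CO2; ONE-Glo luminescence endpoint.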

[17] = qHTS assay to identify small molecule antagonists of the androgen receptor (AR) signaling pathway using the MDA cell line - cell viability counter screen (AID 743041; also: nearly all actives have a fitted effect of over 45% in size)
How it was run: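 Using the breast carcinoma line MDA-kb2 AR-luc, test chemicals were co-incubated with R1881 for 16 h; CellTiter-Fluor reagent, added at 15.5 h, provided a fluorescence measure of live cells.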

[18] = target: Androgen receptor (Homo sapiens) (UniProt P10275); assay: qHTS assay to identify small molecule antagonists of the androgen receptor (AR) signaling pathway using the MDA cell line (AID 743042; also: nearly all actives have a fitted effect of over 55% in size; also: potency is read from the fitted curve at half-maximal effect)
How it was run: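 Antagonist mode: compounds plus R1881 agonist added to MDA-kb2 AR-luc cells, incubated 16 h at 37C. Luciferase reporter luminescence quantified, with multiplexed CellTiter-Fluor readout for cell viability.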

[19] = target: Androgen receptor (Homo sapiens) (UniProt P10275); assay: qHTS assay to identify small molecule agonists of the androgen receptor (AR) signaling pathway (AID 743036; active = well fitted activation curve with a large enough effect in the signal ratio in the repeat runs, with a control signal flat, not every such curve was filed as active; the % refers to the signal ratio)
How it was run: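 Reporter line: GeneBLAzer AR-UAS-bla-GripTite (HEK293). Steps: plate cells, 4 h rest, add compounds, 16 h at 37C, add LiveBLAzer B/G substrate, 2 h at RT, read fluorescence.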

Row | Compound | Potency [1] | Potency [2] | Potency [3] | Potency [4] | Potency [5] | Potency [6] | Potency [7] | Potency [8] | Potency [9] | Potency [10] | Potency [11] | Potency (Aromatase (Homo sapiens)) | Potency [12] | Potency [13] | Potency [14] | Potency [15] | Potency [16] | Potency [17] | Potency [18] | outcome [19]
1 | CN1[C@@H]2CC[C@H]1CC(OC(=O)c1cc(Cl)cc(Cl)c1)C2 (some centres undefined) | inactive | 3.76 µM (active) | 2.98 µM (active) | 5.96 µM (active) | inactive | inactive | inactive | inactive | inactive | inactive | inactive | inactive |  |  |  |  |  |  |  | 
2 | CC(Cl)C(C)Cl (centres undefined) | inactive | inactive | inactive | inactive | inactive | inactive | inactive | inactive | inactive | inactive | inactive | inactive | inactive | inactive | inactive |  |  |  |  | 
3 | CCOP(=S)(OCC)SCSCC | inactive | 54.5 µM (active) | 27.3 µM (active) | 48.6 µM (active) | inactive | inactive | inactive | inactive | 30.6 µM (active) | inactive | inactive | inactive | inactive | inactive | inactive |  |  |  |  | 
4 | Clc1ccc(C2(Cn3cncn3)CC(Br)CO2)c(Cl)c1 (centres undefined) | inactive | 8.58 µM (active) | 8.58 µM (active) | 12.1 µM (active) |  |  | inactive | inactive |  |  | inactive | 17.1 µM (active) | inactive |  | inactive |  |  |  |  | 
5 | ClCCCCBr | inactive | inactive | inactive | inactive | inactive |  | inactive |  |  |  | inactive | inactive | inactive |  |  |  |  |  |  | 
6 | CC[C@H]1C[C@H]2[C@@H]3CCC4=CC(=O)CC[C@@H]4[C@H]3CC[C@]2(C)[C@H]1O | inactive | 16.8 µM (active) | 29.8 µM (active) | 21.1 µM (active) | inactive |  |  | inactive | 10.6 µM (active) |  |  | inactive | inactive | 21.1 µM (active) | inactive |  |  |  |  | 
7 | COc1ccc(-c2ccccc2)cc1NNC(=O)OC(C)C | inactive | 63.7 µM (active) | 71.5 µM (active) | 28.4 µM (active) |  |  |  | inactive |  |  | inactive | inactive |  | 71.5 µM (active) | inactive | 51 µM (active) | inactive | inactive | 71.5 µM (active) | 
8 | CCC(Cl)CCl (centres undefined) | inactive | inactive | inactive | inactive | inactive | inactive | inactive | inactive | inactive | inactive | inactive | inactive | inactive | inactive | inactive |  |  |  |  | 
9 | COC1=CC(=O)O[C@@H](CCc2ccccc2)C1 | inactive | inactive | inactive |  | inactive |  | inactive |  |  |  | inactive | inactive | inactive | inactive | inactive |  | inactive | inactive | inactive | 
10 | ClCc1ccccc1 | inactive | inactive | inactive | inactive | inactive | inactive | inactive | inactive | inactive | inactive | inactive | inactive | inactive |  | inactive |  |  |  |  | 
11 | CCOC(=O)[C@]1(c2ccccc2)Oc2ccccc2[C@@H]1N | inactive | 48.6 µM (active) | 4.86 µM (active) | 24.3 µM (active) |  |  |  |  |  |  |  | 27.3 µM (active) | 68.6 µM (active) | 68.6 µM (active) |  |  |  |  |  | 
12 | O=C(OC1CCCCC1)c1ccccc1C(=O)OC1CCCCC1 | inactive | 28.8 µM (active) | 22.9 µM (active) | 25.7 µM (active) |  |  | inactive | inactive | inactive |  | inactive |  |  | 72.3 µM (active) | inactive |  |  | inactive |  | 
13 | Cl/C=C\Cl | inactive | inactive | inactive | inactive | inactive | inactive | inactive | inactive | inactive |  | inactive | inactive | inactive | inactive | inactive |  |  |  |  | 
14 | CCCCC(CC)COP(=O)(Oc1ccccc1)Oc1ccccc1 (centres undefined) | inactive | inactive | 48.6 µM (active) |  | inactive | inactive | inactive | inactive | inactive | inactive | inactive | inactive |  |  | inactive | inactive | inactive | inactive | inactive | inactive
15 | COP(=S)(Oc1cc(Cl)c(Br)cc1Cl)c1ccccc1 (centres undefined) | inactive | inactive | inactive |  | inactive | inactive | inactive | inactive | inactive | inactive | inactive |  |  | 61.1 µM (active) | inactive |  | inactive | inactive | inactive | 
16 | C=CCC1([C@H](C)CCC)C(=O)NC(=O)NC1=O | inactive | inactive | inactive | inactive | inactive | inactive | inactive | inactive | inactive | inactive | inactive | inactive | inactive | inactive | inactive |  |  |  |  | 
17 | CS/C(C)=N/OC(=O)N(C)SN(C)C(=O)O/N=C(\C)SC | inactive | 6.86 µM (active) | 17.2 µM (active) | 15.4 µM (active) |  | inactive | inactive | inactive | inactive | inactive | inactive | inactive | 27.3 µM (active) | 27.3 µM (active) | inactive | inactive | inactive | inactive | inactive | inactive
18 | CC/C(=N\OC/C=C/Cl)C1=C(O)CC(C2CCOCC2)CC1=O (centres undefined) | inactive | inactive | inactive | inactive | inactive |  | inactive |  |  |  | inactive | inactive | inactive | inactive | inactive |  |  |  |  | 
19 | O=S(=O)(Cl)c1ccccc1 | inactive | inactive | inactive | inactive | inactive |  | inactive |  |  |  | inactive | inactive | inactive | inactive | inactive |  |  |  |  | 
20 | Oc1ccc(Cl)c(Cl)c1Cl | inactive | inactive | inactive | inactive |  |  | inactive |  |  |  | inactive | inactive | inactive |  | inactive |  |  | inactive |  | 
21 | O=S1OC[C@@H]2[C@H](CO1)[C@]1(Cl)C(Cl)=C(Cl)[C@@]2(Cl)C1(Cl)Cl (some centres undefined) | inactive | 24.3 µM (active) | 27.3 µM (active) | 30.6 µM (active) |  |  | inactive | inactive |  |  | inactive | 61.1 µM (active) |  |  | inactive |  | inactive |  |  | inactive
22 | CCOP(=O)(OCC)SCCSCC | inactive | inactive | inactive | inactive | inactive | inactive | inactive | inactive |  | inactive | inactive | inactive |  | inactive | inactive |  |  |  |  | 
23 | COC(=O)c1cncn1C(C)c1ccccc1 (centres undefined) | inactive | inactive | inactive | inactive | inactive | inactive | inactive | inactive | inactive | inactive | inactive | inactive | inactive | inactive | inactive |  |  |  |  | 
24 | C[C@@H]1CC[C@H]2[C@@H](C)C(=O)O[C@@H]3O[C@@]4(C)CC[C@@H]1[C@]32OO4 | inactive | 0.422 µM (active) | 0.473 µM (active) | 0.237 µM (active) |  |  | inactive |  |  |  | inactive |  | 5.96 µM (active) | 2.37 µM (active) | inactive | 1.69 µM (active) | inactive |  | 1.33 µM (active) | inactive
